Assay results reported in PubChem BioAssay (NCATS).
Values without a mark were called inactive. Results filed as inconclusive are left out. Active and inactive are the calls of the source. Unless noted, the call rests on the fitted dose curve; in most records, active means well fitted curve in either direction with a large enough effect (not every such curve was filed as active); inconclusive means small, poorly fitted or top-dose-only effect, or another doubt; inactive means flat fitted curve, though single readings scatter.

Legend:
[1] = target: Lysosomal acid glucosylceramidase (Homo sapiens) (UniProt P04062); assay: Glucocerebrosidase-p2 (AID 348; in the data active means potency below about 10 µM; further: potency means the concentration at half of the fitted maximal effect); conditions: purified GBA, blue fluorogenic substrate, 40 min
Procedure, shortened: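 Compounds titrated from 0.6 nM upwards against 0.2 nM enzyme in pH 5.9 citric acid/KH2PO4, taurocholate, tween-20; blue fluorogenic substrate 80 uM, 40 min room temperature, stopped and read Ex 365/Em 440 for AC50.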

[2] = AP1 Signaling Pathway (AID 357); conditions: ME-180 AP-1-bla reporter, EGF-induced, beta-lactamase ratio, 5 h; at 7.69 µM (top of the series) unless noted;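 further: ME-180 reporter cells stimulated with EGF at its EC50 level; on the % scale 0 is the no-effect control and ±100 the full control effect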
Procedure, shortened: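 Titration-series screen for positive or negative modulators of EC50 EGF-induced signaling in ME-180 cells carrying an AP-1-driven beta-lactamase reporter. After 5 hours at 37 degrees Celsius, CCF4 460nm/530nm emission ratio gave %Activity; AC50 values derived.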

[3] = target: Cytochrome P450 1A2 (Homo sapiens) (UniProt P05177); assay: p450-cyp1a2 (AID 410; calls by dose curve; further: potency means the concentration at half of the fitted maximal effect;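 on activity change, negative = inhibition: -100% = full effect of reference inhibitor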); conditions: recombinant CYP1A2, luciferin-ME demethylation, luminescence; series mostly up to 11.4 µM
Procedure, shortened: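 Human CYP1A2 (20nM) demethylated Luciferin-ME at its Km (100uM) in 100mM KPO4. After 10 min compound preincubation, NADPH regeneration ran the reaction 60 min at room temperature. Luciferin was read by luminescence, normalized to 57 uM furafylline.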

[4] = NFAT Signaling Pathway (AID 444); conditions: Jurkat NFAT-bla M1, carbachol, beta-lactamase ratio, 5 h; at 7.69 µM (top of the series) unless noted;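 further: carbachol stimulus at about its EC50 of 1 µM final; on the % scale 0 is the no-effect control and ±100 the full control effect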
Procedure, shortened: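 Jurkat cells with NFAT-driven β-lactamase reporter and co-expressed M1 receptor, stimulated with carbachol (final 1 uM, ~EC50), compound titration, 5 h at 37 °C. CCF4 loaded 1 h at RT; 460/530 nm ratio gave %activity and AC50.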

[5] = Stat Signaling Pathway (AID 446); conditions: ME-180 SIE beta-lactamase reporter, IL-6 stimulated, 5 h; at 7.69 µM (top of the series) unless noted;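 further: ME-180 cervical cancer cells given 40 pM IL-6 alongside compound; SIE-controlled beta-lactamase reporter measured as 460/530 nm FRET emission ratio; on the % scale 0 is the no-effect control and ±100 the full control effect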
Procedure, shortened: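 Reporter line: ME-180 cervical carcinoma, SIE-beta-lactamase. Treatment: compound with 40 pM IL-6, 5 hrs, 37 C, in low-serum OPTI-MEM with 10 mM HEPES pH 7.3. Detection: 460/530 nm fluorescence.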

[6] = target: Glucocorticoid receptor (Homo sapiens) (UniProt P04150); assay: GR-GFP Redistribution (AID 450;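 active means compounds whose dose series gives a full or clear partial fitted curve of increased nuclear translocation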; further: potency means the concentration at half of the fitted maximal effect); conditions: U2OS GR-GFP nuclear translocation, laser cytometry, 2 h
[7] = target: Glucocorticoid receptor (Homo sapiens) (UniProt P04150); assay: GR-EFC Redistribution (AID 451; calls by dose curve; further: potency means the concentration at half of the fitted maximal effect); conditions: CHO-K1 GR-EFC translocation, beta-gal luminescence, 2 h
Procedure, shortened: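 CHO-K1 cells expressing nuclear EA and GR-ED fragments of b-gal; compounds titrated up to 46 uM final, 2 h at 37 C. GR nuclear translocation read as complemented b-gal luminescence after 1 h RT detection.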

[8] = target: Mitogen-activated protein kinase 10 (Mus musculus) (UniProt Q61831); assay: JNK3 AlphaScreen Assay (AID 530); conditions: JNK3 lysate, c-Jun phosphorylation; series mostly up to 11.4 µM;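 further: kinase came from lysate of stimulated human HepG2 cells; signal reports phosphorylation of biotinylated GST-cJun 1-79 at Ser73 with 10 µM ATP; on the % scale 0 is the no-effect control and ±100 the full control effect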
Procedure, shortened: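 qHTS format: compounds tested as titrations against IL-1beta/TNF-alpha-activated HepG2 lysate JNK3 with biotin-GST-cJun substrate and 10 uM ATP at room temperature. Loss of anti-phospho-cJun AlphaScreen signal indicates inhibition.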

[9] = target: 3',5'-cyclic-AMP phosphodiesterase 4B (Homo sapiens) (UniProt Q07343); assay: qHTS Assay for Inhibitors of PDE-IV (AID 607; active means well fitted activation curve with a large enough effect in the main read-out, with a control signal flat, not every such curve was filed as active; further: % of control where 0% means no effect); conditions: HEK293 ACTOne CNG channel cells, membrane potential fluorescence; series mostly up to 22.9 µM
Procedure, shortened: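 Cell-based read-out of cAMP via a modified cyclic nucleotide-gated channel and membrane potential dye (535/590 nm) in HEK293 cells expressing PDE4 endogenously. Compounds tested up to 22.9 uM final; 100 uM RO 20-1724 reference.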

Chain of Lysosomal acid glucosylceramidase (Homo sapiens) (P04062 whole entry, looked up): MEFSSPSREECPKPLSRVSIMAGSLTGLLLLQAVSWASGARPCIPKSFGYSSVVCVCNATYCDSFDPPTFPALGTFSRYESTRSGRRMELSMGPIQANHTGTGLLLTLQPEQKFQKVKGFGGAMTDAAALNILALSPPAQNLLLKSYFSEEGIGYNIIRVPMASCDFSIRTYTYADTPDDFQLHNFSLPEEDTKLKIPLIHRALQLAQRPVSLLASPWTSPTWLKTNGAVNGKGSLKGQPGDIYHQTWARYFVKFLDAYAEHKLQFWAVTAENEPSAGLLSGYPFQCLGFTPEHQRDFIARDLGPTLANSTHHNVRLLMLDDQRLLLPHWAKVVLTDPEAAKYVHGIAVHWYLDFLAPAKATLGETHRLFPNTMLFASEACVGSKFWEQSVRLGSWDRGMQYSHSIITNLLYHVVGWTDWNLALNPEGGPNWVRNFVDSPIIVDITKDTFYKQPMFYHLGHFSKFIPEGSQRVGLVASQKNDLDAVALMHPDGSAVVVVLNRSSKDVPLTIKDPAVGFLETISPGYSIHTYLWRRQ
Chain of Glucocorticoid receptor (Homo sapiens) (P04150 whole entry, looked up, the tested form may be a part): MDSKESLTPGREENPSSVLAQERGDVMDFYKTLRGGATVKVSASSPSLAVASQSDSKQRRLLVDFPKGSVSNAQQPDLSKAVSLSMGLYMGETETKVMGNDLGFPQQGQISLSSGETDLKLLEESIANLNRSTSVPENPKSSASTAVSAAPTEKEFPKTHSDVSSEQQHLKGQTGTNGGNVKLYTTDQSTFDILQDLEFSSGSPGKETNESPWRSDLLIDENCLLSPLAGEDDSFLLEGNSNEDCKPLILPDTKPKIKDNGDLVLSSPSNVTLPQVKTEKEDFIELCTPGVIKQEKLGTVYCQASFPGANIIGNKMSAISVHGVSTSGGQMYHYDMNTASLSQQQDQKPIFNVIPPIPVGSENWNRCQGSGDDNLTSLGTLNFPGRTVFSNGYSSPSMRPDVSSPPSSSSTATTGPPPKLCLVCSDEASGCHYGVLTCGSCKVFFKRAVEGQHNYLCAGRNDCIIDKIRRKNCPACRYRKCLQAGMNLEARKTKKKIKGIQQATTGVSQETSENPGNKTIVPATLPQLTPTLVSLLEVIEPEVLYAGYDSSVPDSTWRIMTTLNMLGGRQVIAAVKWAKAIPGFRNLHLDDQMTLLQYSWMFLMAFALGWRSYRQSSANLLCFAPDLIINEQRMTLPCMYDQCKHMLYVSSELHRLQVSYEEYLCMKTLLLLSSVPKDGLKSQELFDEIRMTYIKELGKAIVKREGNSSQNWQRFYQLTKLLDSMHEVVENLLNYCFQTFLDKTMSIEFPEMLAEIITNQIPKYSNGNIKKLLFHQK
Chain of 3',5'-cyclic-AMP phosphodiesterase 4B (Homo sapiens) (Q07343 whole entry, looked up): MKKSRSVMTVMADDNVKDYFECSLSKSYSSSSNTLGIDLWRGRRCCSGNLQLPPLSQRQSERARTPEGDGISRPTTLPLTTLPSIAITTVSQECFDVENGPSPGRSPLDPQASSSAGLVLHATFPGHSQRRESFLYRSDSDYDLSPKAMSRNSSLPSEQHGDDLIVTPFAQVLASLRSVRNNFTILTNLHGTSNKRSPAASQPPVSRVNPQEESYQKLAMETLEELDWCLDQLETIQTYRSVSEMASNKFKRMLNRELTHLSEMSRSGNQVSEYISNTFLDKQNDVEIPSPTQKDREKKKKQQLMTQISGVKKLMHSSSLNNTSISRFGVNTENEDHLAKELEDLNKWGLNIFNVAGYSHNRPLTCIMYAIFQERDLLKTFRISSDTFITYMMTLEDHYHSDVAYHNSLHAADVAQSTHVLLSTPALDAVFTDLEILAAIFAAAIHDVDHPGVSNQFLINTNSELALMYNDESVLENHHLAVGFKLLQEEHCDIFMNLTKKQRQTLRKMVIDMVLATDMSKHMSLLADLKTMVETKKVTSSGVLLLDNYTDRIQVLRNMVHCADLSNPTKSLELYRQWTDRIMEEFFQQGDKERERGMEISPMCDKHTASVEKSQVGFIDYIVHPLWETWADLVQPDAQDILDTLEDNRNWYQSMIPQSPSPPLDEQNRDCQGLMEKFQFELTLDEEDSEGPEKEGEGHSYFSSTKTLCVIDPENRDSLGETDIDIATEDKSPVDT
Chain of Cytochrome P450 1A2 (Homo sapiens) (P05177 whole entry, looked up): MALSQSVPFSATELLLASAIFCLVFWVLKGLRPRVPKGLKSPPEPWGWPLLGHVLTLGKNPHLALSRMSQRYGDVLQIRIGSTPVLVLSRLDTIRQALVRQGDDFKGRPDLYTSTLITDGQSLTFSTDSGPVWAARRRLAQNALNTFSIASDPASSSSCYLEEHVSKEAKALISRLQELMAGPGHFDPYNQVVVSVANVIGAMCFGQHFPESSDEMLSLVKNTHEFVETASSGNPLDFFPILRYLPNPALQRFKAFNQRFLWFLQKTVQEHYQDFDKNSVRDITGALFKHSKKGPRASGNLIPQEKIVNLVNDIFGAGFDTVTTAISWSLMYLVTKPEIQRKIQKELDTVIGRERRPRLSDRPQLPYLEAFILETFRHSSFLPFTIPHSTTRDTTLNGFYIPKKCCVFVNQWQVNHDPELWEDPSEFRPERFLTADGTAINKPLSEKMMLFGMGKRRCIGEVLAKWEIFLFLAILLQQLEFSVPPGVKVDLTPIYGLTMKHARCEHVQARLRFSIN

COc1ccc2[nH]c3cc4c(=O)c5cc(OC)ccc5[nH]c4cc3c(=O)c2c1
Potency [1]: > 11.4 µM | activity change, negative = inhibition [2]: -2.15% | activity change, negative = inhibition [3]: -6% [at 2.29 µM] | activity change, negative = inhibition [4]: -1.64% | activity, negative = inhibition [5]: -1.86% | Potency [6]: > 46 µM | Potency [7]: > 9.22 µM | Potency [8]: inactive | Potency [9]: inactive

S=C(S)NCCN1CCNCC1
Potency [1]: > 11.4 µM | activity change, negative = inhibition [2]: -1.68% | Potency [3]: inactive | activity change, negative = inhibition [4]: -3.23% | activity, negative = inhibition [5]: -9.45% | Potency [6]: > 46 µM | Potency [7]: > 9.22 µM | Potency [8]: inactive | Potency [9]: inactive

N[C@@H](Cc1nn[nH]n1)C(=O)O
Potency [1]: > 11.4 µM | activity change, negative = inhibition [2]: -0.568% | Potency [3]: inactive | activity change, negative = inhibition [4]: -5.25% | activity, negative = inhibition [5]: 10.9% | Potency [6]: > 46 µM | Potency [7]: > 9.22 µM | Potency [8]: inactive | Potency [9]: inactive

NC(N)=NC(N)=Nc1ccc(S(=O)(=O)O)cc1
Potency [1]: > 11.4 µM | activity change, negative = inhibition [2]: 1.18% | Potency [3]: inactive | activity change, negative = inhibition [4]: 0.0165% | activity, negative = inhibition [5]: -0.308% | Potency [6]: > 46 µM | Potency [7]: > 9.22 µM | Potency [8]: inactive | Potency [9]: inactive

CN1CCCC[C@@H]1CCN1CCCCC1
Potency [1]: > 11.4 µM | activity change, negative = inhibition [2]: 4.46% | Potency [3]: 10 nM (active) | activity change, negative = inhibition [4]: -9.35% | activity, negative = inhibition [5]: 3.65% | Potency [6]: > 46 µM | Potency [7]: > 9.22 µM | Potency [8]: inactive | Potency [9]: inactive

CC(C)(N=NC(C)(C)C1=NCCN1)C1=NCCN1
Potency [1]: > 11.4 µM | activity change, negative = inhibition [2]: 3.01% | Potency [3]: inactive | activity change, negative = inhibition [4]: 7.08% | activity, negative = inhibition [5]: 3.73% | Potency [6]: > 46 µM | Potency [7]: > 9.22 µM | Potency [8]: inactive | Potency [9]: inactive

O=C(O)CCCSc1nc2ccccc2s1
Potency [1]: > 11.4 µM | activity change, negative = inhibition [2]: 1.43% | Potency [3]: inactive | activity change, negative = inhibition [4]: -19.5% | activity, negative = inhibition [5]: 4.62% | Potency [6]: > 46 µM | Potency [7]: > 9.22 µM | Potency [8]: inactive | Potency [9]: inactive

O=C(O)C(Cc1ccccc1-c1ccccc1)C(=O)O
Potency [1]: > 11.4 µM | activity change, negative = inhibition [2]: 12.3% | Potency [3]: inactive | activity change, negative = inhibition [4]: 3.57% | activity, negative = inhibition [5]: -0.388% | Potency [6]: > 46 µM | Potency [7]: > 9.22 µM | Potency [8]: inactive | Potency [9]: inactive

Cc1c(C(=O)O)nc(/C=C\C(=O)O)[nH]c1=O
Potency [1]: > 11.4 µM | activity change, negative = inhibition [2]: 11.1% | Potency [3]: inactive | activity change, negative = inhibition [4]: 3.17% | activity, negative = inhibition [5]: 21.1% | Potency [6]: > 46 µM | Potency [7]: > 9.22 µM | Potency [8]: inactive | Potency [9]: inactive

CN(C)Cc1cc(C(C)(C)C)ccc1-c1ccc(C(C)(C)C)cc1CN(C)C
Potency [1]: > 11.4 µM | activity change, negative = inhibition [2]: 4.9% | activity change, negative = inhibition [3]: -17.9% [at 2.29 µM] | activity change, negative = inhibition [4]: 5.47% | activity, negative = inhibition [5]: 1.89% | Potency [6]: > 46 µM | Potency [7]: > 9.22 µM | Potency [8]: inactive | Potency [9]: inactive

OCCSCc1ccccc1
Potency [1]: > 11.4 µM | activity change, negative = inhibition [2]: 2.72% | Potency [3]: inactive | activity change, negative = inhibition [4]: 3.48% | activity, negative = inhibition [5]: 4.23% | Potency [6]: > 46 µM | Potency [7]: > 9.22 µM | Potency [8]: inactive | Potency [9]: inactive

CN(C)CCCn1c2ccccc2c2cnccc21
Potency [1]: > 11.4 µM | activity change, negative = inhibition [2]: 1.6% | activity change, negative = inhibition [3]: -20% [at 2.29 µM] | activity change, negative = inhibition [4]: 2.32% | activity, negative = inhibition [5]: 13.9% | Potency [6]: > 46 µM | Potency [7]: > 9.22 µM | Potency [8]: inactive | Potency [9]: inactive

CN1CCN(c2nc3c(c(=O)n(C)c(=O)n3C)n2C)CC1
Potency [1]: > 11.4 µM | activity change, negative = inhibition [2]: -1.63% | activity change, negative = inhibition [3]: -16.8% [at 2.29 µM] | activity change, negative = inhibition [4]: 1.71% | activity, negative = inhibition [5]: -1.51% | Potency [6]: > 46 µM | Potency [7]: > 9.22 µM | Potency [8]: inactive | Potency [9]: inactive

O=C(O)c1cc(C(=O)O)nc(C(=O)O)c1
Potency [1]: > 11.4 µM | activity change, negative = inhibition [2]: 7.15% | Potency [3]: inactive | activity change, negative = inhibition [4]: 0.674% | activity, negative = inhibition [5]: 3.63% | Potency [6]: > 46 µM | Potency [7]: > 9.22 µM | Potency [8]: inactive | Potency [9]: inactive

CC(C)C(=O)Cc1ccc2ccccc2n1
Potency [1]: > 11.4 µM | activity change, negative = inhibition [2]: -4.8% | Potency [3]: 3160 nM (active) | activity change, negative = inhibition [4]: 12.2% | activity, negative = inhibition [5]: 3.27% | Potency [6]: > 46 µM | Potency [7]: > 9.22 µM | Potency [8]: inactive | Potency [9]: inactive

O=C(O)[C@@H]1[C@@H]2C[C@H]([C@@H](Br)[C@H]2N2C(=O)CCC2=O)[C@@H]1C(=O)O
Potency [1]: > 11.4 µM | activity change, negative = inhibition [2]: -1.32% | activity change, negative = inhibition [3]: -15.8% [at 2.29 µM] | activity change, negative = inhibition [4]: 10.6% | activity, negative = inhibition [5]: 11.9% | Potency [6]: > 46 µM | Potency [7]: > 9.22 µM | Potency [8]: inactive | Potency [9]: inactive
